Drawing on paper PMC7862700, “An all-to-all approach to the identification of sequence-specific readers for epigenetic DNA modifications on cytosine”, this text covers binding signal for eight sequences.

What all share (assay): DAPPL (digital affinity profiling via proximity ligation, sequencing); 10 mM Tris-HCl pH 7.5, 50 mM NaCl, 1 mM DTT, 4% glycerol, room temperature, 30 min; GST-TFs on glutathione beads, 16-mer random dsDNA library, 0.1% formaldehyde crosslink after washing; high values mean tight binding
Holding throughout (settings): protein: recombinant; tags: N-terminal GST; dsDNA, one strand shown

The target of assay [1] is T1, ERF (Homo sapiens, UniProt P50548 1-548).
T1 sequence: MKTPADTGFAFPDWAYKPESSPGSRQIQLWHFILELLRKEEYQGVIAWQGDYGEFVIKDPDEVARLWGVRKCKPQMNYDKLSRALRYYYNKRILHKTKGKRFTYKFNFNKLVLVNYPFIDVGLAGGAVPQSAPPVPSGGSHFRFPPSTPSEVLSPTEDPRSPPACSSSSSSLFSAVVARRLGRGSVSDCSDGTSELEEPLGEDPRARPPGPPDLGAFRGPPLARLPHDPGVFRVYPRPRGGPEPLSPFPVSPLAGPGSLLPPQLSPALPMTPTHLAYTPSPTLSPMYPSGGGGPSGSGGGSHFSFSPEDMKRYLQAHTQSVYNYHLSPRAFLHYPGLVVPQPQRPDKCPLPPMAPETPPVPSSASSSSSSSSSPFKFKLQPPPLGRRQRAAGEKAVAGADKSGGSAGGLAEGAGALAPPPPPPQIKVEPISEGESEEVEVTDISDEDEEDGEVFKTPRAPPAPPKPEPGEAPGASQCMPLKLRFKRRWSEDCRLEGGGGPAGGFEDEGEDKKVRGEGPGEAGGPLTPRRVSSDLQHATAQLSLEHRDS
The gist of the method: (§1)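 Each value of binding signal is a hexamer's read frequency for a factor divided by the same hexamer's frequency in the tag-only sample. Barcoded, bead-captured GST fusions of human transcription factors made in yeast were pooled with that sample and incubated with 200 nmole of a random double-stranded 16-mer DNA library in Tris/NaCl/DTT/glycerol buffer at room temperature for 30 min. Washing, 0.1% formaldehyde crosslinking, proximity ligation, PCR and Illumina NextSeq500 sequencing followed.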

Assay [2] deals with T2, ETV3L (Homo sapiens, UniProt Q6ZN32 1-361).
T2 sequence: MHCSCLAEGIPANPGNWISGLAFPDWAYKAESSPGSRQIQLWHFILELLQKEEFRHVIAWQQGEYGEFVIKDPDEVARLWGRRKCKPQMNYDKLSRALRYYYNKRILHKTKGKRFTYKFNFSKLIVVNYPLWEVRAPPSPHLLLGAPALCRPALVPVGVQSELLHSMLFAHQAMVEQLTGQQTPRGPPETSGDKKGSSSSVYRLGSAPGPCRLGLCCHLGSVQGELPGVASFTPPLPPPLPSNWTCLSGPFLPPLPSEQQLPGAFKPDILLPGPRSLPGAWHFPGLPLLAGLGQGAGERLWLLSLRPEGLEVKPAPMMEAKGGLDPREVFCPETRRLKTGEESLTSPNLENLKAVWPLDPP
An outline of the steps:
as §1

Assay [3] deals with T3, ETS2 (Homo sapiens, UniProt P15036 1-469).
T3 sequence: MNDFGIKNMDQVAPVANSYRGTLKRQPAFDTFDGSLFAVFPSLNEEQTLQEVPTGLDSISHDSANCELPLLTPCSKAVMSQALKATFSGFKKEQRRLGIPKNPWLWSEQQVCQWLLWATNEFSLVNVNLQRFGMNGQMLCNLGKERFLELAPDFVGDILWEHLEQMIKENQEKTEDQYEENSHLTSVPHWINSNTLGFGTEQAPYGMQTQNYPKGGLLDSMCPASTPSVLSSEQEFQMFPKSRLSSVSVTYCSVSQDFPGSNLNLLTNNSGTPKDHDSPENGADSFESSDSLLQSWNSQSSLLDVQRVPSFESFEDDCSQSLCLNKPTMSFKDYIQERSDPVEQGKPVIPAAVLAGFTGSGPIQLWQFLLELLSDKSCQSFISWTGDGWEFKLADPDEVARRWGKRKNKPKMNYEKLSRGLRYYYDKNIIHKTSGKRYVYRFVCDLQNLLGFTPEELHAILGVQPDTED
The gist of the method:
as §1

The target of assay [4] is T4, SPDEF (Homo sapiens, UniProt O95238 1-335).
T4 sequence: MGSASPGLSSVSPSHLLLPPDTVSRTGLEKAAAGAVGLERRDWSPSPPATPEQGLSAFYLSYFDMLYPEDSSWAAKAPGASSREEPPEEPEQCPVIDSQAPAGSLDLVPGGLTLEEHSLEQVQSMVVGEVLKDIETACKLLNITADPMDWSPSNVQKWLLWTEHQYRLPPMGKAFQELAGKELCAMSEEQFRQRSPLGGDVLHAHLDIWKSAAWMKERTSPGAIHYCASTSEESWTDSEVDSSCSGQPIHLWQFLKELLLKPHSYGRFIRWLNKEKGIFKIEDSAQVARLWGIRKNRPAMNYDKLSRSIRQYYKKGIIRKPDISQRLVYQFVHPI
An outline of the steps:
as §1

Assay [5] concerns the target T5, ETV7 (Homo sapiens, UniProt Q9Y603 1-341).
T5 sequence: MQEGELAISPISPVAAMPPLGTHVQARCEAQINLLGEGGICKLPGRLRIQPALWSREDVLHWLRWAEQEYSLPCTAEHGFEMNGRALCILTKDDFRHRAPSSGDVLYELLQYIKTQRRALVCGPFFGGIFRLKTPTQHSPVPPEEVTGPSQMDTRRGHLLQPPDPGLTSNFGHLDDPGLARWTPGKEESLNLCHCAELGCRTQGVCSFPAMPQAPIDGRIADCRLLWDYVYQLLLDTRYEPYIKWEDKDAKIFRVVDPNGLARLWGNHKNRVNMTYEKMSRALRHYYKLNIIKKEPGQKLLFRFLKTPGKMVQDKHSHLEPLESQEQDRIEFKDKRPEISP
An outline of the steps: as §1

For assay [6], the target named is T6, ELF5 (Homo sapiens, UniProt Q9UKW6-2 1-255).
T6 sequence: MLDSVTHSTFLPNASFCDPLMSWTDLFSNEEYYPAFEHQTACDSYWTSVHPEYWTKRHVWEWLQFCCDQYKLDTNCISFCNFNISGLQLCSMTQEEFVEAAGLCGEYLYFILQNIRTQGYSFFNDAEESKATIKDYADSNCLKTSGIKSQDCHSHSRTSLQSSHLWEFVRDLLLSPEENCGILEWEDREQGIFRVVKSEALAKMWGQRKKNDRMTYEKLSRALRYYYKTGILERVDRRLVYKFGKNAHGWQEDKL
An outline of the steps:
as §1

Assay [7] has as its target T7, ETV3 (Homo sapiens, UniProt P41162-2 1-143).
T7 sequence: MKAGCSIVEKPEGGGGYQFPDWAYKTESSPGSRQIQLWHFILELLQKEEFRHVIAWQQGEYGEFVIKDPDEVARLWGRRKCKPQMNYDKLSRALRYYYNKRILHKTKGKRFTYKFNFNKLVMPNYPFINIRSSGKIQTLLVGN
The gist of the method: as §1

The target in assay [8] is ETV6 (Homo sapiens, UniProt P41212 1-452). An outline of the steps:
as §1

Sequence of ETV6 (P41212 whole entry): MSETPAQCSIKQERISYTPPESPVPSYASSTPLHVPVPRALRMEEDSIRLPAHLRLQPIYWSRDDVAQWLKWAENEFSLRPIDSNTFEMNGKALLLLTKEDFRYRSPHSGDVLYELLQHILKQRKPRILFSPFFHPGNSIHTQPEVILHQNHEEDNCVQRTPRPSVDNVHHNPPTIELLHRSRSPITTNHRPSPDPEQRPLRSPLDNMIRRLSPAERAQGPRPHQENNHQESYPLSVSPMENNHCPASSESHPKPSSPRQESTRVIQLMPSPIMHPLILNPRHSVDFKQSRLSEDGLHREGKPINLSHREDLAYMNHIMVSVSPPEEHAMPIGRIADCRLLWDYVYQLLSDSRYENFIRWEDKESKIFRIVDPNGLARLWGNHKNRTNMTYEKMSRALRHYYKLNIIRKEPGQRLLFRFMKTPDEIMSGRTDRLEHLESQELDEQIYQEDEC

For the sequence GGCACT, the binding signal in assay [1] is 1.26 fold enrichment (6-mer frequency, TF over GST control); in assay [2], 1.27 fold enrichment (6-mer frequency, TF over GST control); in assay [3], 1.24 fold enrichment (6-mer frequency, TF over GST control); in assay [4], 1.24 fold enrichment (6-mer frequency, TF over GST control); in assay [5] it was 1.26 fold enrichment (6-mer frequency, TF over GST control); in assay [6], 1.11 fold enrichment (6-mer frequency, TF over GST control). The binding signal is 1.29 fold enrichment (6-mer frequency, TF over GST control) in assay [7] and 1.31 fold enrichment (6-mer frequency, TF over GST control) in assay [8].

Take GGAAAA: the binding signal is 1.12 fold enrichment (6-mer frequency, TF over GST control) in assay [1]; 1.31 fold enrichment (6-mer frequency, TF over GST control) in assay [2]; 1.27 fold enrichment (6-mer frequency, TF over GST control) in assay [3]; 1.12 fold enrichment (6-mer frequency, TF over GST control) in assay [4]; 1.26 fold enrichment (6-mer frequency, TF over GST control) in assay [5]; 1.67 fold enrichment (6-mer frequency, TF over GST control) in assay [6]. Besides, the binding signal was 1.31 fold enrichment (6-mer frequency, TF over GST control) in assay [7] and 1.53 fold enrichment (6-mer frequency, TF over GST control) in assay [8].

Turning to ACCGTC, the binding signal is 1.25 fold enrichment (6-mer frequency, TF over GST control) in assay [1]; 1.23 fold enrichment (6-mer frequency, TF over GST control) in assay [2]; 1.28 fold enrichment (6-mer frequency, TF over GST control) in assay [3]; 1.35 fold enrichment (6-mer frequency, TF over GST control) in assay [4]; 1.09 fold enrichment (6-mer frequency, TF over GST control) in assay [5]; 1.08 fold enrichment (6-mer frequency, TF over GST control) in assay [6]. The binding signal is 1.2 fold enrichment (6-mer frequency, TF over GST control) in assay [7] and 1.21 fold enrichment (6-mer frequency, TF over GST control) in assay [8].

For TCCTTA, the binding signal in assay [1] is 1.43 fold enrichment (6-mer frequency, TF over GST control); in assay [2] it was 1.7 fold enrichment (6-mer frequency, TF over GST control); in assay [3] it was 1.6 fold enrichment (6-mer frequency, TF over GST control); in assay [4], 1.75 fold enrichment (6-mer frequency, TF over GST control); in assay [5] it was 1.59 fold enrichment (6-mer frequency, TF over GST control); in assay [6] it was 2.6 fold enrichment (6-mer frequency, TF over GST control). Besides, the binding signal in assay [7] was 1.74 fold enrichment (6-mer frequency, TF over GST control); in assay [8], 1.63 fold enrichment (6-mer frequency, TF over GST control).

GCTTAG: the binding signal in assay [1] was 1.2 fold enrichment (6-mer frequency, TF over GST control); in assay [2] it was 1.12 fold enrichment (6-mer frequency, TF over GST control); in assay [3], 1.11 fold enrichment (6-mer frequency, TF over GST control); in assay [4] it was 1.17 fold enrichment (6-mer frequency, TF over GST control); in assay [5], 1.13 fold enrichment (6-mer frequency, TF over GST control); in assay [6] it was 1.01 fold enrichment (6-mer frequency, TF over GST control). For the same sequence, the binding signal in assay [7] is 1.19 fold enrichment (6-mer frequency, TF over GST control); in assay [8], 1.07 fold enrichment (6-mer frequency, TF over GST control).

As to GCAACT, the binding signal in assay [1] is 1.07 fold enrichment (6-mer frequency, TF over GST control); in assay [2], 1.17 fold enrichment (6-mer frequency, TF over GST control); in assay [3], 1.16 fold enrichment (6-mer frequency, TF over GST control); in assay [4] it was 1.11 fold enrichment (6-mer frequency, TF over GST control); in assay [5], 1.2 fold enrichment (6-mer frequency, TF over GST control); in assay [6], 1.18 fold enrichment (6-mer frequency, TF over GST control). Further, the binding signal is 1.16 fold enrichment (6-mer frequency, TF over GST control) in assay [7] and 1.24 fold enrichment (6-mer frequency, TF over GST control) in assay [8].

As for CAACCC, the binding signal in assay [1] is 1.22 fold enrichment (6-mer frequency, TF over GST control); in assay [2] it was 1.25 fold enrichment (6-mer frequency, TF over GST control); in assay [3], 1.28 fold enrichment (6-mer frequency, TF over GST control); in assay [4], 1.2 fold enrichment (6-mer frequency, TF over GST control); in assay [5] it was 1.15 fold enrichment (6-mer frequency, TF over GST control); in assay [6] it was 1.2 fold enrichment (6-mer frequency, TF over GST control). Further, the binding signal in assay [7] is 1.27 fold enrichment (6-mer frequency, TF over GST control); in assay [8], 1.22 fold enrichment (6-mer frequency, TF over GST control).

As for TTCTGT, the binding signal in assay [1] is 1.39 fold enrichment (6-mer frequency, TF over GST control); in assay [2] it was 1.42 fold enrichment (6-mer frequency, TF over GST control); in assay [3] it was 1.29 fold enrichment (6-mer frequency, TF over GST control); in assay [4], 1.15 fold enrichment (6-mer frequency, TF over GST control); in assay [5], 1.26 fold enrichment (6-mer frequency, TF over GST control); in assay [6], 1.29 fold enrichment (6-mer frequency, TF over GST control). In addition, the binding signal is 1.19 fold enrichment (6-mer frequency, TF over GST control) in assay [7] and 1.38 fold enrichment (6-mer frequency, TF over GST control) in assay [8].
